In ChEMBL document CHEMBL3988442, “University of Dundee, Small-Polar-MMV Screening Library” (2021) one finds Percent Effect data, which are given here for 13 compounds.

For some of these results: Entries with a potency or affinity are not part of this list.

Common to all, as to parameters: scale not given: direction of the effect not stated beside the values
Assay [1] addresses Protein translocase subunit SecA (Escherichia coli (strain K12)) (UniProt P10408). Put plainly: Assay to Identify E. coli SecA ATPase Inhibitors. As to conditions: 30 µM. The assay is classed as functional.
For assay [2], the target named is T1, Ubiquitin-activating enzyme e1, putative (Leishmania donovani (strain BPK282A1)) (UniProt E9BSI1).
T1 sequence (whole entry): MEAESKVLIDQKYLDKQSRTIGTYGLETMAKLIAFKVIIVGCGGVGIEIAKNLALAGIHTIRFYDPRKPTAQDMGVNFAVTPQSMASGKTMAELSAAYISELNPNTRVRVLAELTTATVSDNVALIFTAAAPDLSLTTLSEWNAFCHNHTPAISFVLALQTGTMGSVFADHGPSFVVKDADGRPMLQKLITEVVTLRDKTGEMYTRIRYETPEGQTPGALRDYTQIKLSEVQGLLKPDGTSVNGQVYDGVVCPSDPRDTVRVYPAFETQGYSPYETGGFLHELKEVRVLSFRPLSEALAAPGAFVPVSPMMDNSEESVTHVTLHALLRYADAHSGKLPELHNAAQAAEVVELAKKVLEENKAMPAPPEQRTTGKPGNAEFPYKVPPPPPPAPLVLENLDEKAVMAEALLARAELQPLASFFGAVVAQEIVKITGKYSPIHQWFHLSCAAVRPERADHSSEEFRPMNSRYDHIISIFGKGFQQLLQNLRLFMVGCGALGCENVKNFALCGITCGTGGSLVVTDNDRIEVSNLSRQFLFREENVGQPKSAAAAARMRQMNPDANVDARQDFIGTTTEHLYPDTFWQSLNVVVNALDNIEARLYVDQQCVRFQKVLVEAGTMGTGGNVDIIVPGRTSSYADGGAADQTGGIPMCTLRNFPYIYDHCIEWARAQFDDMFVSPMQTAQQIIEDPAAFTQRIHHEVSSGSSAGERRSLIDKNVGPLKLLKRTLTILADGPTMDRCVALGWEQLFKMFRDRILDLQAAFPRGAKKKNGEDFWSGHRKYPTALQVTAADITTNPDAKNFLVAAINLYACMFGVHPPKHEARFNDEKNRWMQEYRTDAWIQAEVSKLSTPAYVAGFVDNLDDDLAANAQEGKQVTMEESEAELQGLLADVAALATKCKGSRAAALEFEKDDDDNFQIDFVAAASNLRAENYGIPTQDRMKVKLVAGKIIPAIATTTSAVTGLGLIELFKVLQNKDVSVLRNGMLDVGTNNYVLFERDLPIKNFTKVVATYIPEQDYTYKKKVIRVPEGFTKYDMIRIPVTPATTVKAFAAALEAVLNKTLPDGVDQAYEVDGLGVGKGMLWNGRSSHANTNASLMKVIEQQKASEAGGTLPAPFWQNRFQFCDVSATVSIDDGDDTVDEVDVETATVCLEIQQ
Put plainly: Leishmania donovani Ubiquitin Activating Enzyme (LdE1). It is filed as functional. The note with it: 30 µM.

Assay [3] has as its target Sialic acid-binding Ig-like lectin 9 (Homo sapiens) (UniProt Q9Y336). In words: Hs-Siglec9 ALPHAscreen SOP 20170721. As to conditions: 10 µM.
Another assay has as its system Trypanosoma cruzi. Put plainly: Trypanosoma cruzi phosphomannomutase and mannose-1-phosphate guanylyltransferase assay. The assay is classed as functional. As to conditions: 10 µM.
Assay [4] concerns the target T2, Arginase-2, mitochondrial (Homo sapiens) (UniProt P78540).
T2 sequence (whole entry): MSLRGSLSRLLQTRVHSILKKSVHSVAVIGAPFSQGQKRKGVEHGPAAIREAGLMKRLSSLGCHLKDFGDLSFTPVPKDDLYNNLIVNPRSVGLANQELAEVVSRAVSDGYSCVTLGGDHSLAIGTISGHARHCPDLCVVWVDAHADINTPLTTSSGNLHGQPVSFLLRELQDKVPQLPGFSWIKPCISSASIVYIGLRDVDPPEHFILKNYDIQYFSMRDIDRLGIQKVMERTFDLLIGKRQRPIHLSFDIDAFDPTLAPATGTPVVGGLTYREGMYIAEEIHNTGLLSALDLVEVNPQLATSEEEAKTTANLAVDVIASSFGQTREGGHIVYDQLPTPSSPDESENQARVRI
In words: in vitro enzyme assay to detect the production of urea directly proportional to the activity of Arginase II. Also: in the data most compounds retested in dose-response had high values. The assay is classed as functional. As to conditions: 33.3 µM.

Assay [5] has as its target T3, Proteasome subunit beta (Trypanosoma cruzi) (UniProt O96673).
T3 sequence (whole entry): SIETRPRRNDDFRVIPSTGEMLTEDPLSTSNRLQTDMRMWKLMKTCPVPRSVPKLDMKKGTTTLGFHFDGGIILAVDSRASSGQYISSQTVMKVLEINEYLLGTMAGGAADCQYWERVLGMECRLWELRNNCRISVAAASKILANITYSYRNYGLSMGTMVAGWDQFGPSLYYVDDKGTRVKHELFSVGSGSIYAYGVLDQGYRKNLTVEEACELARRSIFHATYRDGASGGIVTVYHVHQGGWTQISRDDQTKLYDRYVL
In words: Trypanosoma cruzi proteasome chymotrypsin-like activity (TcProtChymo) assay. Also: in the data most compounds retested in dose-response had high values. The assay is classed as functional. The note with it: 9.37 µM.

The species named for the next assay is Homo sapiens. Put plainly: To identify inhibition of the IFN signalling (Jak-Stat) pathway via expression of an eGFP reporter gene under the control of an IFN-stimulated response element (ISRE) containing MxA promoter. It is filed as functional. As to conditions: 30 µM.
Assay [6] concerns the target T4, Tyrosyl-tRNA synthetase, putative (Trypanosoma cruzi (strain CL Brener)) (UniProt Q4DSP6).
T4 sequence (whole entry): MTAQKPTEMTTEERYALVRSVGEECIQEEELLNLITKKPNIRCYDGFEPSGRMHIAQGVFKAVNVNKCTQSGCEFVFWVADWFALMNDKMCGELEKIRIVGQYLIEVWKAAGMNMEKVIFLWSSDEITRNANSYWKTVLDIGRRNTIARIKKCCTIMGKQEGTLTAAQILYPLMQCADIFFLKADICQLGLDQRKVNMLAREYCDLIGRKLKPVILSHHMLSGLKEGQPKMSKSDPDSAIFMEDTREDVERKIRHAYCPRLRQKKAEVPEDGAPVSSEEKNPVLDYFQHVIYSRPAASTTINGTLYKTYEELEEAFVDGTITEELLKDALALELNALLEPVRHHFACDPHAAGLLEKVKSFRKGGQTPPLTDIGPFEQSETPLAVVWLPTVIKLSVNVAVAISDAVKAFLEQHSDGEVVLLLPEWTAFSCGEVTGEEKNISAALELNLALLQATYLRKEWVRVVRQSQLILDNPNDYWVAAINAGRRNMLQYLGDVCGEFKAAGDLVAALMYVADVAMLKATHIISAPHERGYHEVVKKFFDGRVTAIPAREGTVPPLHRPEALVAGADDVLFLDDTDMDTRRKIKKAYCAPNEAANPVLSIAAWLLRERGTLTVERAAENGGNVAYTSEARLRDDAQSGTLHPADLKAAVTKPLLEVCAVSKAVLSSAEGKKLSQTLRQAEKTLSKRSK
In words: Trypanosoma cruzi tyrosyl tRNA synthetase (TcYRS) _High Tyrosine SOP. Also: in the data most compounds retested in dose-response had high values. As to conditions: 30 µM. It is filed as functional.

In assay [7] the target is T4, Tyrosyl-tRNA synthetase, putative (Trypanosoma cruzi (strain CL Brener)). In words: Trypanosoma cruzi tyrosyl tRNA synthetase (TcYRS) SOP. It is filed as functional. As to conditions: 30 µM.
Assay [8] has as its target Chromo domain-containing protein 1 (Saccharomyces cerevisiae (strain ATCC 204508 / S288c) (Baker's yeast)) (UniProt P32657). Put plainly: ScCHD-1 Enzyme Inhibition Assay. Also: in the data most compounds retested in dose-response had high values. It is filed as functional. The note with it: 30 µM.

Sialic acid-binding Ig-like lectin 9 (Homo sapiens), sequence (Q9Y336 whole entry): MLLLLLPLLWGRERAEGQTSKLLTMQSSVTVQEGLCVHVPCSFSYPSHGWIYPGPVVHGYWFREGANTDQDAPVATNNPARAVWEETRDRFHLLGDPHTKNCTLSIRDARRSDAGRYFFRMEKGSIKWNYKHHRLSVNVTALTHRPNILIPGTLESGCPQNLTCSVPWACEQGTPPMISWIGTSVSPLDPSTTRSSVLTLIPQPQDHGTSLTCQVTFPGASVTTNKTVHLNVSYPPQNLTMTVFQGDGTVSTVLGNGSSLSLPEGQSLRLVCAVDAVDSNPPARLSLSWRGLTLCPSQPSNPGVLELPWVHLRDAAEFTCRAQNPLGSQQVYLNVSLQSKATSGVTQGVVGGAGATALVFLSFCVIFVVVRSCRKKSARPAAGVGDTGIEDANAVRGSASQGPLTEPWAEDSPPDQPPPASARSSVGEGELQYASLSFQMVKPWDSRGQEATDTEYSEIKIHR
Protein translocase subunit SecA (Escherichia coli (strain K12)), sequence (P10408 whole entry): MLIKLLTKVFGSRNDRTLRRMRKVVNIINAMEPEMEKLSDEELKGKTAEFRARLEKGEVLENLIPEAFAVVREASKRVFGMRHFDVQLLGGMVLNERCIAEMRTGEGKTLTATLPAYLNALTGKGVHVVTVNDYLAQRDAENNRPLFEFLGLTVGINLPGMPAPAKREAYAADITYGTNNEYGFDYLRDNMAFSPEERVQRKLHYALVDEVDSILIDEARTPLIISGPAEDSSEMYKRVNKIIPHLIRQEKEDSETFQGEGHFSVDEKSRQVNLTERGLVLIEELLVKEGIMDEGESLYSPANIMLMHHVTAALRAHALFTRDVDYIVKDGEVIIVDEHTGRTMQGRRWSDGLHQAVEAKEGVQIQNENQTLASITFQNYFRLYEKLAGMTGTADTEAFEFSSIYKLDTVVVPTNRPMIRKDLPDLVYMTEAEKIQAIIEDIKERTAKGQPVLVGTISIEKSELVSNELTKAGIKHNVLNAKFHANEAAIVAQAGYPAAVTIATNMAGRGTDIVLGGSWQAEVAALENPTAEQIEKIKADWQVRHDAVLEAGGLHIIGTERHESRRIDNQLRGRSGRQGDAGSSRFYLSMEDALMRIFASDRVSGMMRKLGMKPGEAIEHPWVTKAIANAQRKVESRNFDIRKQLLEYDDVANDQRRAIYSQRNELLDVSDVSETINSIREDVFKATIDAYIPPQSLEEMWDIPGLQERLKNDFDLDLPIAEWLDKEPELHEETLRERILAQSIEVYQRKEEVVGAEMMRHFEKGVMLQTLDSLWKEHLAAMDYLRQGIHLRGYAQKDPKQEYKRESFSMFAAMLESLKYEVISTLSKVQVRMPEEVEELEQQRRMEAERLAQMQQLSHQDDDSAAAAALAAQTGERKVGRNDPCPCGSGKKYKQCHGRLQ
Chromo domain-containing protein 1 (Saccharomyces cerevisiae (strain ATCC 204508 / S288c) (Baker's yeast)), sequence (P32657 whole entry, the tested form may be a part): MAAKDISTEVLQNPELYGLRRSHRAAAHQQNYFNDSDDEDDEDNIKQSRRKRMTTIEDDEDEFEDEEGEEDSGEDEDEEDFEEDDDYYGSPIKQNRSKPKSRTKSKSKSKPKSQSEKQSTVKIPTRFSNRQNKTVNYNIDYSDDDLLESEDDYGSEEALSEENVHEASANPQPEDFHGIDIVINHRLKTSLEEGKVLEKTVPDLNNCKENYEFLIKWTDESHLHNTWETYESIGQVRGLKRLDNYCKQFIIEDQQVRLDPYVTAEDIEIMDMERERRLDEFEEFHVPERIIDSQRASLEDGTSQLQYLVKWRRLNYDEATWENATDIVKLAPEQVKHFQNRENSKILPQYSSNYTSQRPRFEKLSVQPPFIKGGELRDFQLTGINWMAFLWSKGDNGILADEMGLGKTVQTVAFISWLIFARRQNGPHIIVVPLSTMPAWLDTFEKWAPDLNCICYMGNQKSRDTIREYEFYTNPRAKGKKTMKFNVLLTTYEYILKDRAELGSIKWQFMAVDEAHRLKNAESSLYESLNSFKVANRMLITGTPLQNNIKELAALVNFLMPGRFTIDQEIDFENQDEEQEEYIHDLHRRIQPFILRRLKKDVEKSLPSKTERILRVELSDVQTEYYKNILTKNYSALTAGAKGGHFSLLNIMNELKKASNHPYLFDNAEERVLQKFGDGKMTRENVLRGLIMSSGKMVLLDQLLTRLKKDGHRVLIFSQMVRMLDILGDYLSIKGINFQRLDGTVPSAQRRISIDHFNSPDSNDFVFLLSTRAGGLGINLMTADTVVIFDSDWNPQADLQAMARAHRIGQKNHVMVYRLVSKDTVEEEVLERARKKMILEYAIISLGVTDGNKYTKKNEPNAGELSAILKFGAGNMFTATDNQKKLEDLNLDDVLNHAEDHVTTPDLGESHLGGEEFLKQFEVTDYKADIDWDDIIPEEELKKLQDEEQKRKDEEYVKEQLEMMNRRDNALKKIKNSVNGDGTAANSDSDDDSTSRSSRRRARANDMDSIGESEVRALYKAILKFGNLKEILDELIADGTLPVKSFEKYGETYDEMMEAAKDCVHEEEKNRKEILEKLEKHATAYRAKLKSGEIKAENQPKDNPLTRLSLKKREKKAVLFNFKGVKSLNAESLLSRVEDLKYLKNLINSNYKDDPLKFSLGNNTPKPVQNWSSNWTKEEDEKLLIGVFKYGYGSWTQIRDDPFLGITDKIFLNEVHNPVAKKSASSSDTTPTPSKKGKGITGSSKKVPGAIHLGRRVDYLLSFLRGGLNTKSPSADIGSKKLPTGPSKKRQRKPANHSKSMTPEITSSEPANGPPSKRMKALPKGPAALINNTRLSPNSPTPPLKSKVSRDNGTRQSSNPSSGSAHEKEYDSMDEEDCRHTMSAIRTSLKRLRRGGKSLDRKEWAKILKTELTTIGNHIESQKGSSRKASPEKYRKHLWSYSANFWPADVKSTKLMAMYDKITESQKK

In the case of `Cc1cnn(C2CCCN(C(=O)Cc3ccc(-n4cccn4)cc3)C2)c1` (stereo not given), the Percent Effect was -6.71% in [1]; -2.67% in assay [2]; 3.46% in assay [3]; 3.81% in the assay with Trypanosoma cruzi; 2.66% in [4]; 1.27% in assay [5]. Also, the Percent Effect in the assay filed under Homo sapiens is 6.09%; in assay [6], -1.58%; in [7] it was 5.13%; in assay [8], -7.75%.

`Cc1nc(C2CCCN(C(=O)CO)C2)cc(N2CCOCC2)n1` (stereo not given): the Percent Effect in [1] is -7.77%; in assay [2], 0%; in [3], 22.8%; in the assay on Trypanosoma cruzi, 9.02%; in [4] it was -2.45%; in [5], 13.7%. The Percent Effect was 6.91% in the assay listed under Homo sapiens, 3.72% in assay [6], 14.6% in assay [7] and -5.28% in assay [8].

Turning to `Cc1cnn(CC2CCCN2CC(=O)Nc2cc(C)nn2C)c1` (stereo not given), the Percent Effect in [1] was -2.33%; in assay [2] it was 5.2%; in [3] it was 5.19%; with Trypanosoma cruzi, 2.8%; in assay [4], 1.02%; in assay [5], -5.44%. In addition, the Percent Effect in the assay filed under Homo sapiens is 0.341%; in [6], 4.9%; in assay [7], 16.5%; in [8], -7.89%.

Consider `Cc1ccc(C(=O)N2C[C@@H](OCC3CCOCC3)[C@H]3OCCC[C@H]32)o1`, for which the Percent Effect in assay [1] is -3.48%; in assay [2], 14.3%; in assay [3] it was 0.662%; with Trypanosoma cruzi, 4.58%; in assay [4] it was 10.9%; in assay [5] it was 9.44%. Also, the Percent Effect in the assay listed under Homo sapiens was 6.42%; in [6], 4.74%; in assay [7] it was 15.4%; in [8] it was 18.8%.

For `O=C1C(NCc2nnc3n2CCCC3)CCCN1c1cccc(F)c1` (stereo not given), the Percent Effect in [1] is 0.699%; in [2], 10.3%; in [3] it was -12.3%; in the assay on Trypanosoma cruzi, -1.6%; in assay [4] it was 6.56%; in assay [5], 16.8%. The Percent Effect in the assay listed under Homo sapiens is 19.1%; in assay [6], 10.1%; in [7] it was 13.2%; in assay [8] it was -2.66%.

Turning to `CS(=O)(=O)NCc1cc2n(n1)CCCN(Cc1nc3ccccc3[nH]1)C2`, the Percent Effect is -9.74% in assay [1]; 2.7% in [2]; 1.38% in assay [3]; -1.46% in the assay on Trypanosoma cruzi; 3.85% in assay [4]; 6.16% in assay [5]. In addition, the Percent Effect in the assay filed under Homo sapiens was -1.07%; in assay [6], 6.92%; in assay [7], 9.76%; in assay [8], 3.52%.

Regarding `CC(C)c1cc(NC(=O)CN2CCC(N3CCNC3=O)CC2)on1`, the Percent Effect is -2.95% in assay [1]; 15.6% in assay [2]; 8.63% in assay [3]; -6.16% in the assay with Trypanosoma cruzi; 1.02% in [4]; 0.877% in [5]. Moreover, the Percent Effect is 23.3% in the assay filed under Homo sapiens, 5.88% in assay [6], 11.8% in [7] and -7.14% in assay [8].

On to `COc1cccc(-c2noc(C3CCN(Cc4cn(C)nc4C)C3)n2)c1` (stereo not given), for which the Percent Effect in assay [1] was -3.83%; in assay [2] it was 14.7%; in assay [3] it was 3.58%; in the assay with Trypanosoma cruzi it was 5.72%; in assay [4], -1.33%; in assay [5], 14.1%. Moreover, the Percent Effect in the assay listed under Homo sapiens was 31.6%; in assay [6], 6.35%; in [7], 20%; in assay [8] it was -24.7%.

Regarding `Cn1cccc1-c1cc(C(=O)N2CC(c3cccnc3)C2)[nH]n1`, the Percent Effect in assay [1] was -12.9%; in assay [2], 2.7%; in assay [3], 4.47%; with Trypanosoma cruzi, -2.81%; in assay [4], 1.05%; in assay [5] it was 5.65%. Besides, the Percent Effect in the assay listed under Homo sapiens is 32.9%; in assay [6] it was -1.6%; in assay [7], 0%; in assay [8], 0.144%.

Turning to `CCCOCCCNc1nccc(-c2cn(C)nc2C)n1`, the Percent Effect in assay [1] is -7.46%; in assay [2] it was 0%; in assay [3], 9.13%; in the assay on Trypanosoma cruzi it was 12.5%; in assay [4] it was -3.85%; in assay [5] it was 13.7%. Moreover, the Percent Effect in the assay filed under Homo sapiens was 36.5%; in [6] it was 5.85%; in [7], 17.1%; in assay [8], -2.61%.

For `COCc1nc(C(=O)NS(=O)(=O)c2ccc(C)cc2C)cs1`, the Percent Effect in [1] is -3.05%; in [2] it was 0%; in [3] it was 4.98%; in the assay with Trypanosoma cruzi, 1.97%; in assay [4], 4.1%; in assay [5] it was -6.23%. In addition, the Percent Effect in the assay listed under Homo sapiens was -17.6%; in assay [6] it was 2.39%; in [7], 1.21%; in assay [8], -0.274%.

As to `c1ccc(C(OCCNC2CCc3ncnn3C2)c2ccccc2)cc1` (stereo not given), the Percent Effect in assay [1] was -5.97%; in assay [2], 10.4%; in [3], 5.43%; in the assay with Trypanosoma cruzi it was 5.41%; in assay [4], -4.3%; in [5] it was 0.526%. In addition, the Percent Effect in the assay filed under Homo sapiens is -3.8%; in [6] it was 0.98%; in [7], 18.8%; in [8], -13.3%.

Regarding `NC(=O)Cn1cc(NC(=O)N2CCCC2)cn1`, the Percent Effect in assay [1] was 1.14%; in assay [2] it was 12.8%; in assay [3], -7.88%; with Trypanosoma cruzi it was -0.469%; in [4], 8.61%; in assay [5], 11.7%. In addition, the Percent Effect in the assay filed under Homo sapiens is 19.1%; in assay [6] it was 5.26%; in [7], 18.1%; in assay [8] it was -4.77%.
